Measured values as given in PubChem BioAssay AID2071 (Sanford-Burnham Center for Chemical Genomics, 2009).
The campaign covered roughly 280,000 compounds. About 1,700 (0.61%) were called active. Only a selection was taken, and actives are over-represented in it overall. Unmarked numbers belong to inactive results. No stated cut-off is given here; in the data, active means inhibition mostly above about 24% (no sharp cut-off); inactive means mostly below about 32%.

Assay: NALP1 inflammasome inhibitors in reconstituted yeast, colorimetric, S. cerevisiae, triplicate retest (AID 2071)
Settings: S. cerevisiae NALP1/ASC/caspase-1 growth, X-gal OD620, 72 h, stronger effect = higher value; at 10 µM unless noted

Compound `COc1cc(C2C(C(=O)c3ccc(C)o3)=C(O)C(=O)N2Cc2cccnc2)ccc1O` (centres undefined) has an inhibition of -2.8%.
`CCn1c(SCC(=O)NC2CC2)nnc1-c1ccccn1` showed an inhibition of 20%.
`O=C(Nc1nnc(C2CC2)s1)c1cc(Cl)sc1Cl` showed an inhibition of 5.9%.
With `COc1ccc(NCCc2ccccn2)cc1` the inhibition was 8.9%.
With `O=C(CN1CCCCCC1)Nc1ccc(Br)cc1[N+](=O)[O-]` the inhibition was -4.1%.
With `CCCCNC(=O)CSc1nnc(-c2ccco2)n1C` the inhibition was 10.9%.
`O=C(CN1CCN(C(=O)C2CCCO2)CC1)Nc1c(Cl)cccc1Cl` (centres undefined) showed an inhibition of 17.6%.
`CC(C)(C)c1ccc(NC(=O)NCc2ccco2)cc1` gave an inhibition of 21.4%.
In the case of `CC(=O)Nc1ccc(NC(=O)CS(=O)(=O)c2cn(CC(=O)N3CCCCC3)c3ccccc23)cc1`, the inhibition is reported as 5.8%.
Compound `CCc1ccc(/C=N/NC(=O)c2nnn(-c3nonc3N)c2CN2CCc3ccccc32)cc1` has an inhibition of 0%.
With `CC(C)Cc1nc(Cl)c(C#N)c2c1CCC2` the inhibition was 8%.
`CC(C)CC(=O)NC(=S)Nc1cc(C(=O)O)ccc1Cl` showed an inhibition of 11.6%.
`O=C(NC(=S)Nc1ccc(Cl)cc1Cl)C1CC1` showed an inhibition of 10.6%.
With `COc1ccc(N2C(=O)C3CCCN3C2c2cccc(OC)c2)cc1` (centres undefined) the inhibition was -8.3%.
`COc1cccc(CNc2ncc(-c3ccccc3)n2C)c1` gave an inhibition of -8.5%.
Work on `CC1Cc2cc(/C(O)=C3\C(=O)C(=O)N(Cc4cccnc4)C3c3ccccc3F)ccc2O1` (centres undefined) yielded an inhibition of 29.4%.
In the case of `Cc1ccc(-n2ncc(C(=O)NC3CC3)c2C2CCN(C(=O)OC(C)(C)C)CC2)c(C)c1`, the inhibition is reported as -2.6%.
Work on `CC1(C)Cc2cccc(OCC(=O)NCc3ccccc3)c2O1` yielded an inhibition of -5.5%.
In the case of `Cn1c(SCC(=O)Nc2ccc(Br)cc2F)nnc1-c1ccco1`, the inhibition is reported as 31.1% (active).
Compound `Cc1cccc(NC(=O)c2ccc(S(=O)(=O)N(C)CC3CCCO3)cc2)c1C` (centres undefined) has an inhibition of 15.7%.
`COc1cccc(NC(=O)[C@H](Cc2c[nH]c3ccccc23)NC(=O)[C@@H]2Cc3ccccc3CN2)c1` showed an inhibition of 17.2%.
With `COc1ccc(-c2c(C#Cc3ccccc3)c3ccccc3n2C)cc1` the inhibition was 15.3%.
With `Cc1ccc(S(=O)(=O)N2CCN=C2SCc2c(F)cccc2Cl)cc1` the inhibition was 14.5%.
Work on `O=C(NCc1ccc(Cl)cc1)C1CCN(S(=O)(=O)c2cccs2)CC1` yielded an inhibition of 4%.
`COCc1c(N)c(C)nc(Cl)c1C#N` showed an inhibition of -22.9%.
`Cn1c(SCC(=O)c2ccc(F)cc2)nnc1-c1ccccn1` showed an inhibition of 4.2%.
In the case of `CC(C)(C)NC(=O)NCc1ccco1`, the inhibition is reported as 41.4% (active).
`Cc1ccccc1NC(=O)NCc1ccco1` gave an inhibition of 23.9%.
For `CC(C)CC(=O)NC(=S)Nc1ccc(F)cc1F`, the inhibition was 42.9% (active).
Compound `O=C(Nc1ccc(C(=O)N2CCOCC2)cc1)Nc1cccc(C(F)(F)F)c1` has an inhibition of -1.5%.
Work on `FC(F)(F)c1nnc2c3ccccc3c(Cl)nn12` yielded an inhibition of 2.1%.
Work on `COc1ccc(N2C(=O)C3CCCN3C2c2cccs2)cc1` (centres undefined) yielded an inhibition of 11.5%.
With `COc1ccc(N2C(=O)C3CCCN3C2c2cc(OC)c(OC)cc2OC)cc1` (centres undefined) the inhibition was 41.6% (active).
In the case of `COc1ccc(-n2nc(C(=O)NCC(=O)N3CCN(c4ccccc4OC)CC3)c3ccccc3c2=O)c(OC)c1`, the inhibition is reported as 20.4%.
In the case of `COc1ccc(C2C(C(C)=O)=C(O)C(=O)N2Cc2cccnc2)cc1` (centres undefined), the inhibition is reported as 33.6% (active).
In the case of `Cc1nc(Cl)c(C#N)c2c1CCCC2`, the inhibition is reported as 41.9% (active).
In the case of `O=C(NCc1cccs1)C1CCN(S(=O)(=O)c2ccc3c(c2)OCCO3)CC1`, the inhibition is reported as -1.6%.
`CC(=O)c1ccc(NC(=S)NC(=O)CC(C)C)cc1` gave an inhibition of 27.8%.
In the case of `C=CS(=O)c1sc(Cl)c(N2CCOCC2)c1[N+](=O)[O-]` (centres undefined), the inhibition is reported as 37.6% (active).
`COc1ccc(C2C(C(C)=O)=C(O)C(=O)N2CCc2c[nH]c3ccccc23)cc1` (centres undefined) gave an inhibition of 5.6%.
With `Cc1nc(NCc2ccccc2)c(C(N)=O)c2c1COC(C)(C)C2` the inhibition was 37.7% (active).
For `Cn1c(SCC(=O)C(C)(C)C)nnc1-c1ccccn1`, the inhibition was 43.3% (active).
For `O=C(NCC(=O)N1CCN(c2ncc(C(F)(F)F)cc2Cl)CC1)c1ccc(Br)o1`, the inhibition was 6.1%.
Work on `Cc1[nH]n(C(N)=S)c(=O)c1N=Nc1ccc(Cl)cc1Cl` yielded an inhibition of 0.4%.
With `O=C(NCCCc1ccccc1)C(=O)NCC1OCCN1S(=O)(=O)c1ccccc1` (centres undefined) the inhibition was -4.3%.
`CN(c1ccc(O)cc1)c1nc(-c2cccnc2)cs1` showed an inhibition of 12.3%.
For `COc1ccc(CCNC(=O)C(=O)NCC2OCCN2S(=O)(=O)c2cccs2)cc1OC` (centres undefined), the inhibition was 0.8%.
Work on `Cn1c(SCC(=O)c2cccs2)nnc1-c1ccco1` yielded an inhibition of 14.7%.
In the case of `O=C(NCc1cccs1)C1CCN(S(=O)(=O)c2ccc(Cl)cc2)CC1`, the inhibition is reported as 23.6% (active).
